Reference: paper PMC3795721, “Screening for Protein-DNA Interactions by Automatable DNA-Protein Interaction ELISA”

Biological target: AT4G31550 (Arabidopsis thaliana, UniProt Q9SV15 228-325)
Assay: DPI-ELISA; DPI-ELISA, streptavidin 384-well plate, 1-2 pmol biotinylated dsDNA per well, crude native E. coli extract, anti-His detection; buffer as in Brand et al. [46],; high values mean tight binding
Conditions: tags: C-terminal His (pET-DEST42); label: 5' biotin on forward strand; dsDNA, one strand shown

Sequence of AT4G31550 (Q9SV15 228-325): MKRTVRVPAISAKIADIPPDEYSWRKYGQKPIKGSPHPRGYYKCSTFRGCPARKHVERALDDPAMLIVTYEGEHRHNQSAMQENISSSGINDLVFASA

Sequence | binding signal [absorbance]
AAAAAATGTCTAGACTCGGACATTCGAAAA | 0.54 ± 0.0566
AAAAAAGCCTTTACCCTTGTTCCTCTAAAA | 0.69 ± 0.17
AAAAAAGGTCTGGACGATCACCGGGAAAAA | 0.565 ± 0.12
AAAAAAGTCCGCCCTTAATTCATATTAAAA | 1.37 ± 0.269
AAAAAATTTATACTTGATCCTGGCTTAAAA | 0.575 ± 0.0636
AAAAAATGCCCATGTGCACCCGTACGAAAA | 0.56 ± 0.0849
AAAAAACTAGGTATCGGTAGGCGCCGAAAA | 0.6 ± 0.0849
AAAAAATACATTTGACTTTGGGTTTCAAAA | 3.4 ± 0.297
AAAAAAGCTTCTCATGTTGTCTTAGGAAAA | 0.695 ± 0.177
AAAAAAGGGGTCCTTTTCCAATGTCTAAAA | 0.605 ± 0.0495
AAAAAATTACTTCTCCCTTCCTTTGCAAAA | 0.605 ± 0.163
AAAAAACGGGATTCGAAACTTTTTGTAAAA | 0.54 ± 0.099
AAAAAATGCAGACCTTCAGCTGGGTAAAAA | 0.58 ± 0.0141
AAAAAACTACCTCTACTCTAGCCTTAAAAA | 0.515 ± 0.0495
AAAAAAAAATTTCGAGCCTCGGCGTAAAAA | 0.49 ± 0.0849
AAAAAAGAAATACCAGAAACTATCATAAAA | 0.705 ± 0.219
AAAAAATCCGTTCCCATTTGTCCGTCAAAA | 0.58 ± 0.0849
AAAAAAATGGTGCCGCTGAGCAAATTAAAA | 0.555 ± 0.12
AAAAAAGCGCGCCCGCACTGTTAATAAAAA | 0.635 ± 0.106

Sequence | binding signal [absorbance]
AAAAAAGGGTTTAGATGTCCTTCAAAAAAA | 0.59 ± 0.099
AAAAAAGGCTGTGGCCAATGTTCGTAAAAA | 0.55 ± 0.0566
AAAAAATTCAGAGCTTCGAGGTTCCGAAAA | 0.66 ± 0.0707
AAAAAAGTTTCCTACTTGTGTCTGTGAAAA | 0.53 ± 0.0849
AAAAAAGCTCCCGTCTCTTAGTTCTAAAAA | 0.695 ± 0.12
AAAAAATCCTATCTTGGCTTTGGCCTAAAA | 0.65 ± 0.156
AAAAAATTCTTTTTTCTTCAAGGTCTAAAA | 0.565 ± 0.0212
AAAAAAGCTCATGGCCCTGAGGATCTAAAA | 0.73 ± 0.113
AAAAAACGTGCGCGTGCATGTCATCGAAAA | 0.665 ± 0.0919
AAAAAAACCTCTTTATTCTCGATTGTAAAA | 0.585 ± 0.0495
AAAAAACCTTACCTCATCCCTATCCCAAAA | 0.605 ± 0.134
AAAAAATTCTTAGTTAGATTCACCTCAAAA | 0.575 ± 0.134
AAAAAAATCCCACTTCATTCTAAAAA | 0.6 ± 0.0707
AAAAAATCTATTCCATTTCGCCTTCTAAAA | 0.68 ± 0.141
AAAAAATGCCGAGACCCCATGCCGGCAAAA | 0.51 ± 0.099
AAAAAAGATTGACTCGTCTTACTCGAAAAA | 3.08 ± 0.742
AAAAAACTACAACCTGCGCGGTGGTCAAAA | 0.775 ± 0.0636
AAAAAAGGTGAGGAAGTTGGGTATGGAAAA | 0.64 ± 0.0566
AAAAAAGCTTCGCGCCAGCGGGAAAA | 0.695 ± 0.0636
